Screening results deposited in PubChem BioAssay by several laboratories.
MEKK2 WT-MEK5 = modulators of MEK5 binding to wildtype MEKK2, primary screen, biochemical, multiplex bead flow cytometry, Alexa488-MEK5; Mitogen-activated protein kinase kinase kinase 2 (Homo sapiens), Q9Y2U5; Alexa488-MEK5 binding to MEKK2 WT; actives lie on both sides; 1.1% of 290,000 active; binding response (% of control), % at 10 µM; AID 1531, 2009; in the data active means binding response below about 67% or above about 130%
MEKK2mut PB1 HTS = MEK5 binding signal on mutant MEKK2 PB1, primary screen, biochemical, multiplex bead flow cytometry, Alexa488-MEK5 | Alexa488-MEK5 binding to MEKK2 mutant | percent response, % at 10 µM | 0.35% of 290,000 active; in the data active means percent response above about 24%, passing the limit was not always enough
UBC13 inh = UBC13 polyubiquitin chain formation inhibitors, primary screen, biochemical, TR-FRET, uHTS; Ubiquitin-conjugating enzyme E2 N (Homo sapiens), P61088; inhibition, % at 20 µM; 0.47% of 330,000 active; AID 485273, 2010; in the data active means inhibition above about 45%, passing the limit was not always enough
Target sequence (P61088 whole entry, looked up): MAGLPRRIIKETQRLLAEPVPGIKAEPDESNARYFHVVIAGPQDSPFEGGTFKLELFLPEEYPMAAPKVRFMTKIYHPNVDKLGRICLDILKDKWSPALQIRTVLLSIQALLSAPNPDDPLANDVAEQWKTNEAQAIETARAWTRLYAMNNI
MEKK3 PB1 HTS = modulators of MEKK3-MEK5 PB1 binding, primary screen, biochemical, wildtype MEKK3, multiplex bead flow cytometry, Alexa488-MEK5. Mitogen-activated protein kinase kinase kinase 3 (Homo sapiens), Q99759. bead-based flow cytometry, Alexa488-MEK5 binding to MEKK3; actives lie on both sides; 0 = blocked by unlabeled MEK5, 100 = vehicle. binding response (% of control), % at 10 µM. 1.4% of 290,000 active. AID 1529, 2009;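 active means binding response more than 3 SD above or below the average of its plate-row segment, actives on both sides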;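 further: Alexa488 bead fluorescence after subtracting the streptavidin-only scavenger bead signal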
MEKK2wt confirm = modulators of MEK5 binding to wildtype MEKK2, confirmation, biochemical, single concentration, multiplex bead flow cytometry. shares compounds with MEKK3 PB1 HTS. Alexa488-MEK5 binding to MEKK2 WT; actives lie on both sides. binding response (% of control), % at 10 µM. 2.4% of 5,900 active. AID 1892, 2009; in the data active means binding response below about 16% or above about 210%; inactive means in between
MEKK2mut confirm = mutant MEKK2 PB1-MEK5 binding signal retest – biochemical, single concentration, multiplex bead flow cytometry, confirmation | Alexa488-MEK5 binding to MEKK2 mutant | AID 1893, 2009 | shares compounds with MEKK3 PB1 HTS | percent response, % at 10 µM | 2% of 5,900 active; in the data active means percent response mostly above about 71%, no sharp cut-off; inactive means mostly below about 38%;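 further: higher means compound restores mutant binding toward wildtype level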
MEKK3-MEK5 inh = MEKK3 wild-type PB1 binding to MEK5, inhibitors, confirmation, biochemical, bead multiplex flow cytometry, single concentration, wildtype. shares compounds with MEKK3 PB1 HTS. Alexa488-MEK5 binding to MEKK3; stronger effect = lower value. binding response (% of control), % at 10 µM. AID 1894, 2009. 1.8% of 5,900 active;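 active means binding response below 72% of control, or above a set upper limit, though filed actives all read lower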
Of the large screens only hits and unclear results are named; the others gave an inactive call (follow-up assays come after a bar, where shown); ! = repeats disagree; [ ] = another dose, or the depositor's remark. This is a sample that favours compounds with a hit; in the whole collection about 2.3% have one here.

COc1ccc(SC[C@H](Cc2ccccc2)N2CCN(C)CCC2=O)cc1	MEKK2 WT-MEK5 143 | MEKK2wt confirm inactive | MEKK2mut confirm inactive | MEKK3-MEK5 inh inactive
COc1cc(C(=O)Nc2c(C(=O)O)[nH]c3ccc(Br)cc23)cc(OC)c1OC	none
CN(C)CCCN(C(=O)c1ccc(S(=O)(=O)N(C)Cc2ccccc2)cc1)c1nc2c(F)cccc2s1	MEKK2 WT-MEK5 196.0, MEKK2mut PB1 HTS 40.0 | MEKK2wt confirm inactive | MEKK2mut confirm inactive | MEKK3-MEK5 inh inactive
CC(C)CC(=O)NC(=S)Nc1nc(-c2ccc(Cl)cc2)cs1	MEKK3 PB1 HTS 155 | MEKK2wt confirm inactive | MEKK2mut confirm inactive | MEKK3-MEK5 inh inactive
N#CCCN(C(=O)COC(=O)CCc1nc2ccccc2c(=O)[nH]1)c1ccccc1F	none (no result: MEKK2 WT-MEK5, MEKK2mut PB1 HTS, MEKK3 PB1 HTS)
CCn1c(CNc2ccc(C(=O)O)cc2)nc2ccccc21	none
Cc1cc(C)c(C#N)c(N2CCN(c3ccccc3)CC2)n1	none
CN(C)CCCN(C(=O)c1ccco1)c1nc2ccc(F)cc2s1	none
CCOc1ccc(NC(=O)c2ccc(OC)cc2)cc1	MEKK3 PB1 HTS 126 | MEKK2wt confirm inactive | MEKK2mut confirm inactive | MEKK3-MEK5 inh inactive
O=C(COc1ccccc1Cl)NNC(=O)c1ccc2nc[nH]c2c1	none (no result: MEKK2 WT-MEK5, MEKK2mut PB1 HTS, MEKK3 PB1 HTS)
O=C(CN1CC(c2ccccc2)CC1=O)N/N=C/c1cc(Br)ccc1O (configuration not stated)	MEKK3 PB1 HTS 141.0 | MEKK2wt confirm inactive | MEKK2mut confirm inactive | MEKK3-MEK5 inh inactive
CC(NC(=O)c1ccccc1)C(=O)N/N=C/c1cccc([N+](=O)[O-])c1 (configuration not stated)	none
Cc1ccc(-n2nc(C)c(Sc3ccccc3[N+](=O)[O-])c2N)cc1	none
O=C(O)COc1ccccc1/C=N/NC(=O)CSc1nnc(SCc2ccc(Cl)cc2)s1	MEKK3 PB1 HTS 130.0 | MEKK2wt confirm inactive | MEKK2mut confirm inactive | MEKK3-MEK5 inh inactive
CCOC(=O)C1=C(C)Nc2sc(C(=O)c3ccc(C)cc3)c(N)c2C1c1ccc(C(=O)OC)cc1 (configuration not stated)	MEKK3 PB1 HTS 149 | MEKK2wt confirm inactive | MEKK2mut confirm inactive | MEKK3-MEK5 inh inactive
Cc1nc2sccn2c(=O)c1S(=O)(=O)NCC(C)c1ccccc1 (configuration not stated)	none
COc1cc(/C=N/NC(=O)c2ccncc2)ccc1OCCN1CCCCC1	none
CCN(CC)CCN(C(=O)c1ccc(C(=O)c2ccccc2)cc1)c1nc2cc3c(cc2s1)OCO3	MEKK2 WT-MEK5 157, MEKK2mut PB1 HTS 31 | MEKK2wt confirm inactive | MEKK2mut confirm inactive | MEKK3-MEK5 inh inactive
Cc1ccc(SC[C@H](Cc2ccccc2)N2CCN(CCc3ccccc3)CCC2=O)cc1	MEKK2 WT-MEK5 142 | MEKK2wt confirm inactive | MEKK2mut confirm inactive | MEKK3-MEK5 inh inactive
CCN(CC)C(=O)CC(c1ccc(OC)cc1)c1c(OC)cc(OC)c2ccc(=O)oc12 (configuration not stated)	MEKK2 WT-MEK5 145 | MEKK2wt confirm inactive | MEKK2mut confirm inactive | MEKK3-MEK5 inh inactive
Cc1cccc(NC(=O)c2ccc(S(=O)(=O)N3CCOCC3)cc2)c1C	none
CCOC(=O)Cc1csc(NC(=O)c2ccc(N3CCOCC3)cc2[N+](=O)[O-])n1	none (no result: MEKK2 WT-MEK5, MEKK2mut PB1 HTS, MEKK3 PB1 HTS)
O=C(NNc1cc(Cl)ccc1Cl)c1c(F)cccc1Cl	MEKK3 PB1 HTS 129.0 | MEKK2wt confirm inactive | MEKK2mut confirm inactive | MEKK3-MEK5 inh inactive
CCOC(=O)c1c(CSC(=N)N)n(-c2ccccc2)c2cc(Br)c(OC(C)=O)cc12	MEKK2 WT-MEK5 143 | MEKK2wt confirm inactive | MEKK2mut confirm inactive | MEKK3-MEK5 inh inactive
COC(=O)C1=C(C)N(Cc2ccccc2)C(=O)N[C@H]1c1cccc(C(F)(F)F)c1	none
CCOc1ccc(CC(=NCCc2ccccc2)C2=C(O)CC(C)(C)CC2=O)cc1OCC	MEKK3 PB1 HTS 146 | MEKK2wt confirm inactive | MEKK2mut confirm inactive | MEKK3-MEK5 inh inactive
Cc1ccc(CN2CCNC(=O)C2CC(=O)NC2CCCCCC2)cc1 (configuration not stated)	MEKK2mut PB1 HTS 24 | MEKK2wt confirm inactive | MEKK2mut confirm inactive | MEKK3-MEK5 inh inactive
Cc1cccc2c(=O)c(C(=O)NCCCN3CCOCC3)c[nH]c12	MEKK3 PB1 HTS 71[inhibitor] | MEKK2wt confirm inactive | MEKK2mut confirm inactive | MEKK3-MEK5 inh inactive
O=C(CSc1nnc(NC(=O)c2ccccc2F)s1)NC1CC1	none
N#Cc1ccc(C(=O)CN2CCN(c3ccccc3)CC2)cc1	none
COC(=O)c1ccc(/C=C(\C#N)c2ccccn2)cc1	MEKK2 WT-MEK5 1.0[inhibitor], MEKK3 PB1 HTS 2.0[inhibitor] | MEKK2wt confirm inactive | MEKK2mut confirm inactive | MEKK3-MEK5 inh inactive
CCOC(=O)c1c(C)[nH]c(O)c1C=Nc1ccc(C(F)(F)F)cc1	MEKK3 PB1 HTS 132 | MEKK2wt confirm inactive | MEKK2mut confirm inactive | MEKK3-MEK5 inh inactive
CN(C)C1=NCCN1CCc1ccccc1	none (no result: MEKK2 WT-MEK5, MEKK2mut PB1 HTS, MEKK3 PB1 HTS)
CC(=O)N1c2ccc(S(=O)(=O)N3CCCCC3)cc2CC1C(=O)NCc1ccc(N(C)C)cc1 (configuration not stated)	none
CC(C)c1ccccc1NC(=S)NC1CCN(Cc2ccccc2)CC1	MEKK2 WT-MEK5 138 | MEKK2wt confirm inactive | MEKK2mut confirm inactive | MEKK3-MEK5 inh inactive
CC(C)(C)c1nn(-c2ccccc2)c2[nH]c(=O)c(C=O)cc12	none
CC(C)CN1CCNC(=O)C1CC(=O)NCCc1ccc(C(F)(F)F)cc1 (configuration not stated)	MEKK2 WT-MEK5 160 | MEKK2wt confirm inactive | MEKK2mut confirm inactive | MEKK3-MEK5 inh inactive
CCc1ccc(NC(=O)C/C(C)=N/NC(=O)OCc2ccc(OC)cc2)cc1	MEKK3 PB1 HTS 136.0 | MEKK2wt confirm inactive | MEKK2mut confirm inactive | MEKK3-MEK5 inh inactive
O=C(NCCCN1CCOCC1)C(=O)N/N=C/c1ccccc1	MEKK3 PB1 HTS 157 | MEKK2wt confirm inactive | MEKK2mut confirm inactive | MEKK3-MEK5 inh inactive
COC(=O)c1cn(S(=O)(=O)c2ccccc2)c2ccccc12	none
O=C1CC(N2CCN(c3ccc(F)cc3)CC2)C(=O)N1c1ccc2c(c1)OCO2 (configuration not stated)	MEKK2 WT-MEK5 1.0[inhibitor], MEKK3 PB1 HTS 2.0[inhibitor] | MEKK2wt confirm inactive | MEKK2mut confirm inactive | MEKK3-MEK5 inh inactive
CCCOP(=O)(OCCC)C(NC(=O)C(C)(C)C)c1ccccc1 (configuration not stated)	none
C#CCOCCOCCOCCNc1nc(N2CCN(C(=O)C([C@@H](C)CC)n3cc(C(N)COC(=O)C(F)(F)F)nn3)CC2)nc(N2CCN(C(=O)[C@H](CCCCN)n3cc(C(N)[C@H](C)CC)nn3)CC2)n1 (some centres not stated)	MEKK2 WT-MEK5 304, MEKK2mut PB1 HTS 62, UBC13 inh 114 | MEKK2wt confirm 237 | MEKK2mut confirm 86 | MEKK3-MEK5 inh inactive
COc1ccc(S(=O)(=O)N2CCOCC2)cc1NC(=O)CSc1nnc2n1CCCCC2	none (no result: MEKK2 WT-MEK5, MEKK2mut PB1 HTS, MEKK3 PB1 HTS)
